Source: PubChem BioAssay
Hits are enriched below; roughly 2.2% of the tested compounds scored in any of these assays.
TLR4-MyD88 BLA – inhibitors of human TLR4-MyD88 binding; O00206+Q99836; HeLa CL3-4 TLR4/MyD88 BLA complementation, FRET ratio; inhibition, % at 8.4 µM; 200,000 compounds, 0.18% hits; AID 861; in the data active = inhibition above about 25%;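 also: 0% = vehicle and 100% = reference inhibitor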
TLR9-MyD88 block – blocks human TLR9 binding to MyD88; Q9NR96+Q99836; CHO BLA complementation TLR9-MyD88, CCF4 FRET ratio; inhibition, % at 4.98 µM; 340,000 compounds, 0.21% hits;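 active = inhibition above the mean over all tested compounds plus 3 SD, cut at about 21% in these data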;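 also: 0% = DMSO only wells and 100% = clavulanate BLA inhibitor control wells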
ANO1 activ – activates or potentiates the mouse TMEM16A chloride channel. B-score at 10 µM. HEK293 TMEM16A/YFP-H148Q/I152L, iodide quench fluorescence; stronger effect = lower value. AID 623877. 340,000 compounds, 0.3% hits;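 active = fluorescence-ratio B-score plate-corrected deviation score at least 3 library SD below zero, with starting fluorescence score within 5 deviations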;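 also: channel opened by trigger with iodide after compound preincubation; score built on the fluorescence ratio of max minus min over baseline; more negative score means more quench and so TMEM16A activation or potentiation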
Target sequence (Q8BHY3 whole entry, looked up): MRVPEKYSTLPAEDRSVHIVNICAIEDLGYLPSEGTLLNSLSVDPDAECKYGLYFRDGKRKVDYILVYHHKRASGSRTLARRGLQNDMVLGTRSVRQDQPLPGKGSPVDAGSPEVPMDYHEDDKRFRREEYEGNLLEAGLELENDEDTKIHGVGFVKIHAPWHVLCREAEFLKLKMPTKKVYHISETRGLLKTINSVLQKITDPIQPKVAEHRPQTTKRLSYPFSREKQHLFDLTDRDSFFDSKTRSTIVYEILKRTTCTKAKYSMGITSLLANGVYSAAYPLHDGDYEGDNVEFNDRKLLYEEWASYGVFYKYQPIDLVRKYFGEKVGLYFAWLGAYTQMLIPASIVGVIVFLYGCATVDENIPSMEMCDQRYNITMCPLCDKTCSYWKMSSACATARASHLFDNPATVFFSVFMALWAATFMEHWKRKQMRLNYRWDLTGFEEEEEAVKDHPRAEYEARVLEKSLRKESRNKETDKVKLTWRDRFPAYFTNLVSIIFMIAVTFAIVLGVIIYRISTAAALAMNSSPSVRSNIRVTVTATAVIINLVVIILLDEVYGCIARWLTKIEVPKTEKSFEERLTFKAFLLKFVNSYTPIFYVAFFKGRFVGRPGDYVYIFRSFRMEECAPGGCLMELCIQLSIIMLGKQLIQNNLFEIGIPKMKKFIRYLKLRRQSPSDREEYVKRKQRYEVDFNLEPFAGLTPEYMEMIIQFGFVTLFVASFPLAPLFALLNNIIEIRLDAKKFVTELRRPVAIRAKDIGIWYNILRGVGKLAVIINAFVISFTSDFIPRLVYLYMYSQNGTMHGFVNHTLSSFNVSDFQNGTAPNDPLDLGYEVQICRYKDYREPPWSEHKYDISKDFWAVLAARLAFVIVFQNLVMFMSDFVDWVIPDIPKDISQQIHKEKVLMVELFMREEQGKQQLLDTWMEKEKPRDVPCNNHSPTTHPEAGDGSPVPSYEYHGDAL
NOD2 RIPK2 PPI – NOD2-RIPK2 protein interaction inhibition. CHO BLA complementation NOD2-RIPK2, CCF4 ratio. AID 624267. 360,000 compounds, 0.38% hits. O43353. inhibition, % at 4.98 µM; in the data active = inhibition above about 21%;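 also: 0% = vehicle only and 100% = reference blocker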
TMEM16A inh – blocks the mouse calcium-activated chloride channel TMEM16A. Q8BHY3. HEK293 TMEM16A/YFP iodide influx fluorescence, ionomycin. normalized B-score (activity score, 25-100; higher = stronger inhibition) at 10 µM. 310,000 compounds, 1.2% hits;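 active = ratio plate-corrected score three or more library SD toward inhibition, starting fluorescence score within five deviations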;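 also: score derived from kinetic fluorescence span divided by baseline fluorescence per well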
GRK2 inh – inhibitors of human GRK2 displacing RNA aptamer | P25098 | bead flow cytometry, FAM-aptamer displacement from GRK2 | AID 488847 | 330,000 compounds, 0.59% hits | inhibition of aptamer binding, % at 10 µM;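 active = inhibition of aptamer binding above 40%, roughly 3 SD of noise, on plates passing a quality check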;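 also: median bead fluorescence of bound FAM aptamer so fluorescent compounds give negative values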
TLR4 MyD88 cnf – confirmation of human TLR4-MyD88 binding inhibitors; shares compounds with TLR4-MyD88 BLA; HeLa CL3-4 BLA complementation, CCF4 FRET ratio; inhibition, % at 8.4 µM; 350 compounds, 50% hits;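 active = mean inhibition across three repeat runs above about 25% carried over from the earlier screen, limit read from the data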;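 also: plate controls were DMSO only for no effect and clavulanic acid blocking BLA at full dose for full effect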
BLA inh HeLa – counter-screen for TLR4-MyD88 inhibitors: beta-lactamase reporter inhibitors; 350 compounds, 63% hits; inhibition, % at 8.4 µM; HeLa BLA reporter, CCF4 FRET ratio; shares compounds with TLR4-MyD88 BLA;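 active = mean inhibition over three repeats above about 26% taken from the earlier screen, limit read from the data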;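 also: HeLa cells stably expressing beta-lactamase reporter as counterscreen for TLR4-MyD88 inhibitors; 0% = DMSO and 100% = clavulanic acid full inhibition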
* = called active by the depositor; i = inactive; / = no result given.

SMILES | TLR4-MyD88 BLA | TLR9-MyD88 block | ANO1 activ | NOD2 RIPK2 PPI | TMEM16A inh | GRK2 inh | others
COc1ccccc1CC(=O)NC1CCCc2ccccc21 (stereo unspecified) | -0.2 | 8.3 | i | -9.6 | i | 1.0
Cc1ccccc1S(=O)(=O)NC(=O)C1(C)CCN1C(=O)COc1ccc(Cl)cc1 (stereo unspecified) | / | / | / | -4.8 | / | /
CCOC(=O)c1ccc2c(c1)n(CC)c(/C=C/N(C)c1ccccc1)[n+]2CC | -7.8 | -3.2 | i | -0.9 | i | 2.0
Clc1ccc(OCc2nc(-c3ccncc3)no2)cc1 | 6.7 | -3.8 | i | -5.5 | i | 0.0
Cc1sc2nc(CN3CCC(C)CC3)nc(Cl)c2c1C | 28.1* | / | / | / | i | 4.0 | TLR4 MyD88 cnf=31.8*;BLA inh HeLa=11.2
COC(=O)c1cc2ccsc2n1CC(=O)Nc1cc(Cl)ccc1OC | 5.3 | 3.5 | i | -4.0 | 25* | 0.0
NC(=S)N=Nc1c(O)n(Cc2ccc(F)cc2)c2ccccc12 | 5.0 | -8.7 | i | 2.3 | i | 0.0
Cc1cc2nc(-c3ccc(F)cc3)c(Cc3cccc(Cl)c3)n2c(C)c1Br | / | / | / | -10.7 | / | /
Cc1ccc(OCCNC(=O)C(=O)NCc2ccco2)cc1 | 2.5 | 1.2 | i | -8.1 | i | 0.0
COc1ccc([C@@H]2[C@@H]3C(=O)N(C(C)(C)C)C(=O)[C@@H]3[C@]3(C)C(=O)N(c4cccc(Br)c4)C(=O)N23)cc1 | / | -4.2 | -10.8* | 7.9 | i | 0.0
CN(Cc1ccccc1)C(=O)c1[nH]cnc1C(=O)Nc1ccc(Cl)cc1 | / | -0.5 | i | 0.9 | / | 1.0
Cc1ccc(-c2nnc(N3CCN(C(=O)Cn4c(=O)n(C)c5ccccc54)CC3)c3ccccc23)cc1 | -5.3 | -15.8 | i | -2.1 | i | 0.0
COc1ccc(C(C(=O)Nc2ccc(F)cc2)N2CCN(C(=O)c3ccco3)CC2)cc1 (stereo unspecified) | / | / | / | 2.4 | / | /
COc1cccc(/C=C/C(=O)c2c(O)cc(C)oc2=O)c1O | 25.5* | -6.1 | i | 1.8 | i | 0.0 | TLR4 MyD88 cnf=-1.8;BLA inh HeLa=0.1
Cc1cccc(CSC(Nc2ccc(F)cc2)=C(C#N)C#N)c1 | -2.7 | -5.4 | i | 3.3 | 100* | 0.0
Cc1c(NS(=O)(=O)c2ccc3c(c2)OCCO3)cccc1-c1nc2cccnc2s1 | 4.4 | 4.1 | i | 6.0 | 25* | 4.0
COC(=O)c1ccc(CN(c2ccccn2)S(=O)(=O)c2ccccc2)cc1 | -0.9 | 7.2 | i | -2.0 | i | 0.0
COc1ccc(CN(C)C(=O)c2ccc(OCC(=O)Nc3cccc(C(F)(F)F)c3)c(OC)c2)c(OC)c1 | / | 9.0 | i | -3.7 | 100* | 0.0
Cc1c(NC(=O)c2ccc(C(=O)Nc3c(C)n(C)n(-c4ccccc4)c3=O)cc2)c(=O)n(-c2ccccc2)n1C | / | -0.5 | i | -13.7 | i | 0.0
C1=C(CCNc2ncnc3nc[nH]c23)CCCC1 | -2.9 | 5.0 | i | -0.6 | 25* | 2.0
COc1ccc(/C=C2\CC/C(=C\c3ccc(OC)cc3OC)C2=O)c(OC)c1 | 32.3* | 11.2 | i | -4.8 | i | 3.0 | TLR4 MyD88 cnf=19.3;BLA inh HeLa=47.2*
CC1CCC(C(C)C)C(OC(=O)Cn2c(-c3ccccc3)[n+](C)c3ccccc32)C1 (stereo unspecified) | -3.0 | -4.8 | i | 1.5 | 100* | 0.0
CCOC(=O)CSC1=C(C#N)C(=O)NC(c2ccc(OC)c(OC)c2)S1 (stereo unspecified) | -5.7 | 2.6 | i | -6.7 | 25* | 1.0
O=C1CC(c2ccccc2)CC2=C1C1(CCCC1)N=C(Nc1nc3ccccc3o1)N2 (stereo unspecified) | / | / | / | -1.0 | / | /
COc1ccc(CN(C)C(=O)Cn2cc(C)c(=O)[nH]c2=O)cc1OC | / | -1.6 | / | -6.8 | / | /
SMILES | TLR4-MyD88 BLA | TLR9-MyD88 block | ANO1 activ | NOD2 RIPK2 PPI | TMEM16A inh | GRK2 inh | others
O=C(/C=C/c1ccc(N2CCC(c3ccccc3)=N2)cc1)c1ccccc1 | 37.5* | / | / | / | i | 0.0 | TLR4 MyD88 cnf=19.1;BLA inh HeLa=12.1
Cc1ccc(NC(=S)N(Cc2ccc(Cl)cc2)Cc2ccc(C(=O)O)cc2)cc1Cl | -8.1 | 3.0 | i | -11.0 | 25* | 0.0
Cc1nc(NC(=O)COC(=O)/C=C/c2ccco2)c(Cl)cc1Cl | / | -1.0 | i | 0.9 | / | 21.0
O=C(N=c1ccn(-c2nc3ccccc3nc2NS(=O)(=O)c2ccccc2)cc1)c1cccs1 | 66.2* | -1.8 | i | 15.4 | i | 1.0 | TLR4 MyD88 cnf=10.4;BLA inh HeLa=14.7
Fc1ccc(-n2nnc(-c3ccnc4ccccc34)n2)cc1 | 1.9 | 9.0 | i | -10.1 | i | 0.0
c1cc2c(cc1C1CCCCC1)c1c3n2CCN=C3CCC1 | 26.8* | 4.4 | i | 1.3 | i | 0.0 | TLR4 MyD88 cnf=18.5;BLA inh HeLa=41.5*
Cn1cnc([N+](=O)[O-])c1Sc1ccc(Br)cc1 | 7.1 | 6.0 | i | -2.8 | i | 3.0
CCN(CC)N=Nc1ccc(S(N)(=O)=O)cc1 | -9.3 | 2.9 | -6.15* | 2.4 | i | 3.0
CC1=C([N+](=O)[O-])C(c2cccc(Br)c2)C2=C(N1)c1ccccc1C2=O (stereo unspecified) | 7.2 | -3.2 | i | 2.6 | 100* | 0.0
O=C(O)CCCCN1C(=O)/C(=C\c2ccc(OCc3ccccc3)c(OCc3ccccc3)c2)SC1=S | / | -3.2 | i | -17.5 | i | 100.0*
Cc1cc(Br)c2[nH]cc(CCNC(=O)c3ccco3)c2c1 | / | 9.5 | i | -10.0 | i | 0.0
CCOc1ccc(NC(=O)c2ccccc2C(=O)c2ccccc2)cc1OCC | / | 1.1 | i | 3.0 | i | 0.0
C[N+]1(C)CCCC(OC(=O)C(O)(c2ccccc2)c2ccccc2)C1 (stereo unspecified) | / | 6.1 | i | -16.6 | i | 1.0
O=C(COc1ccc2c(-c3ccccc3)cc(=O)oc2c1)N1C[C@H]2C[C@@H](C1)c1cccc(=O)n1C2 | / | / | / | -19.1 | / | /
O=C(CCCn1c(=O)[nH]c2ccsc2c1=O)N1CCN(Cc2ccc3c(c2)OCO3)CC1 | 26.4* | -2.5 | i | 1.4 | i | 39.0 | TLR4 MyD88 cnf=-1.5;BLA inh HeLa=7.3
CC(=O)c1c(COC(=O)c2cccnc2)nc2ccccc2[n+]1[O-] | -3.8 | -7.0 | -8.84* | -12.1 | i | 4.0
